# Measurements published in PubChem BioAssay (NCATS).
# Results filed as inconclusive are left out. Calls of active or inactive are those of the source. Unless noted, calls come from the whole dose curve; as a rule, active = well fitted curve in either direction with a large enough effect (not every such curve was filed as active); inconclusive = small, poorly fitted or top-dose-only effect, or another doubt; inactive = flat fitted curve, though single readings scatter.
# Tests used:
# [1] = target: Lysosomal acid glucosylceramidase (Homo sapiens) (UniProt P04062); assay: Glucocerebrosidase-p2 (AID 348; in the data active = potency below about 10 µM; note: potency is the fitted concentration of half-maximal effect); conditions: purified GBA, blue fluorogenic substrate, 40 min
# Lysosomal acid glucosylceramidase (Homo sapiens), sequence (P04062 whole entry, looked up): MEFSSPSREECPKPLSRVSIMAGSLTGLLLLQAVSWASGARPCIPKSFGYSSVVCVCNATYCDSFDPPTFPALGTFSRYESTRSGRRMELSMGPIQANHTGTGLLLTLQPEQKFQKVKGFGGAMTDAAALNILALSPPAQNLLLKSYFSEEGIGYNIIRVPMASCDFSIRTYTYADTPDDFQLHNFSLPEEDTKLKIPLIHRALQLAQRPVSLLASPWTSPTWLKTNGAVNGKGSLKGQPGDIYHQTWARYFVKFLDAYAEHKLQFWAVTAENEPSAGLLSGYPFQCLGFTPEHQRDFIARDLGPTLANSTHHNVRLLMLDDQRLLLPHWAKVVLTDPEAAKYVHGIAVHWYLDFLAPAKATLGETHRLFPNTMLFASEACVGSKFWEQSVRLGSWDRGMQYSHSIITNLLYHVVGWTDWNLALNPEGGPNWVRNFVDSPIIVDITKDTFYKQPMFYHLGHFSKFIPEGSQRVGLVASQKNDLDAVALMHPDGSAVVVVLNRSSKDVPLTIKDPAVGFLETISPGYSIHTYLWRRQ
# In short: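 Compounds titrated from 0.6 nM upwards against 0.2 nM enzyme in pH 5.9 citric acid/KH2PO4, taurocholate, tween-20; blue fluorogenic substrate 80 uM, 40 min room temperature, stopped and read Ex 365/Em 440 for AC50.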
# [2] = AP1 Signaling Pathway (AID 357); conditions: ME-180 AP-1-bla reporter, EGF-induced, beta-lactamase ratio, 5 h; at 7.69 µM (top of the series) unless noted; note: % is set by controls: 0 for no effect and ±100 for the full control effect
# In short: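 AP-1-bla ME-180 cells with beta-lactamase reporter under AP-1 response element, stimulated with EC50 EGF; compounds titrated, 5 hours at 37 degrees Celsius. CCF4 read at 460/530 nm ratio; positive and negative modulators judged by AC50.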
# [3] = target: Cytochrome P450 1A2 (Homo sapiens) (UniProt P05177); assay: p450-cyp1a2 (AID 410; calls by dose curve; note: potency is the fitted concentration of half-maximal effect;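 for activity change, negative = inhibition: -100% = full effect of reference inhibitor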); conditions: recombinant CYP1A2, luciferin-ME demethylation, luminescence; series mostly up to 57 µM
# Cytochrome P450 1A2 (Homo sapiens), sequence (P05177 whole entry, looked up): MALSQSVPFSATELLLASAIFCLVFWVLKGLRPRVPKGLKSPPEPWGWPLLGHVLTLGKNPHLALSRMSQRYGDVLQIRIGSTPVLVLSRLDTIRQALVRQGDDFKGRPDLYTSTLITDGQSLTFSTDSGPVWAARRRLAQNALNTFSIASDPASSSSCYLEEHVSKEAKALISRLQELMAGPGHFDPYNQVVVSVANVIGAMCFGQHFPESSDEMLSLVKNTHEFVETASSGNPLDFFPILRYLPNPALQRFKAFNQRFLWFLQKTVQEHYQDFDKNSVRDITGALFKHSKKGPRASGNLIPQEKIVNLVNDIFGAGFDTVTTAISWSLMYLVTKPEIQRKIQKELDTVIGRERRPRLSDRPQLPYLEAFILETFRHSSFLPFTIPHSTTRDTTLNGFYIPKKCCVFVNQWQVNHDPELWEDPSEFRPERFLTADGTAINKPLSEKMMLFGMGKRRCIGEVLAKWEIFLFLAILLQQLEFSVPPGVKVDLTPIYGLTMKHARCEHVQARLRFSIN
# In short: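 Human CYP1A2 (20nM) demethylated Luciferin-ME at its Km (100uM) in 100mM KPO4. After 10 min compound preincubation, NADPH regeneration ran the reaction 60 min at room temperature. Luciferin was read by luminescence, normalized to 57 uM furafylline.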
# [4] = NFAT Signaling Pathway (AID 444); conditions: Jurkat NFAT-bla M1, carbachol, beta-lactamase ratio, 5 h; at 7.69 µM (top of the series) unless noted;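 note: carbachol stimulus at about its EC50 of 1 µM final; % is set by controls: 0 for no effect and ±100 for the full control effect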
# In short: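 Jurkat cells with NFAT-driven β-lactamase reporter and co-expressed M1 receptor, stimulated with carbachol (final 1 uM, ~EC50), compound titration, 5 h at 37 °C. CCF4 loaded 1 h at RT; 460/530 nm ratio gave %activity and AC50.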
# [5] = Stat Signaling Pathway (AID 446); conditions: ME-180 SIE beta-lactamase reporter, IL-6 stimulated, 5 h; at 7.69 µM (top of the series) unless noted;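 note: ME-180 cervical cancer cells given 40 pM IL-6 alongside compound; SIE-controlled beta-lactamase reporter measured as 460/530 nm FRET emission ratio; % is set by controls: 0 for no effect and ±100 for the full control effect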
# In short: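 Screening format detects activators and inhibitors alike: ME-180 SIE-bla cells stimulated at 40 pM IL-6 for 5 hrs with compound, then dual-emission beta-lactamase read at 405 nm excitation.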
# [6] = target: Glucocorticoid receptor (Homo sapiens) (UniProt P04150); assay: GR-EFC Redistribution (AID 451; calls by dose curve; note: potency is the fitted concentration of half-maximal effect); conditions: CHO-K1 GR-EFC translocation, beta-gal luminescence, 2 h
# Glucocorticoid receptor (Homo sapiens), sequence (P04150 whole entry, looked up, the tested form may be a part): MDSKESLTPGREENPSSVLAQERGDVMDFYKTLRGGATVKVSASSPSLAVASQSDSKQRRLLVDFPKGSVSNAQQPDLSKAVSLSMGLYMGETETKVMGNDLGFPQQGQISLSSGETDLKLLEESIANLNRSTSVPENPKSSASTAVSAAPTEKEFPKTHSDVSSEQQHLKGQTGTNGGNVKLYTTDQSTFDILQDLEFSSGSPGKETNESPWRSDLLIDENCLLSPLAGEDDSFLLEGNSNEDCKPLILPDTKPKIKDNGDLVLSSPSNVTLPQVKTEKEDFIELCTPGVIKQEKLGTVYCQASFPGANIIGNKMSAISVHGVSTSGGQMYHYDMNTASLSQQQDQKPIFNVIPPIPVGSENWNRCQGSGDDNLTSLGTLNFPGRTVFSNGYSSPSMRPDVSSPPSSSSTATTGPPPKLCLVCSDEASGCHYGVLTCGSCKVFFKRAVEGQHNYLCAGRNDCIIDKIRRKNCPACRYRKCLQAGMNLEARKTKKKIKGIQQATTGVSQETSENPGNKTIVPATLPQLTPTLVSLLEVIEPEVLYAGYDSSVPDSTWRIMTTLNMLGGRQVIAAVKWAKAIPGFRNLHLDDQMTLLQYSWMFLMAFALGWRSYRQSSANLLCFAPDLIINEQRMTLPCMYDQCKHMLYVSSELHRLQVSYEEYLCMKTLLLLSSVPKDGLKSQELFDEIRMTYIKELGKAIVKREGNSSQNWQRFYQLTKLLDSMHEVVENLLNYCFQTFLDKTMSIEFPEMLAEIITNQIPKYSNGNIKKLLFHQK
# In short: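 CHO-K1 cells expressing nuclear EA and GR-ED fragments of b-gal; compounds titrated up to 46 uM final, 2 h at 37 C. GR nuclear translocation read as complemented b-gal luminescence after 1 h RT detection.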
# [7] = target: Mitogen-activated protein kinase 10 (Mus musculus) (UniProt Q61831); assay: JNK3 AlphaScreen Assay (AID 530); conditions: JNK3 lysate, c-Jun phosphorylation; series mostly up to 57.1 µM;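 note: kinase came from lysate of stimulated human HepG2 cells; signal reports phosphorylation of biotinylated GST-cJun 1-79 at Ser73 with 10 µM ATP; % is set by controls: 0 for no effect and ±100 for the full control effect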
# In short: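 qHTS format: compounds tested as titrations against IL-1beta/TNF-alpha-activated HepG2 lysate JNK3 with biotin-GST-cJun substrate and 10 uM ATP at room temperature. Loss of anti-phospho-cJun AlphaScreen signal indicates inhibition.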
# [8] = target: 3',5'-cyclic-AMP phosphodiesterase 4B (Homo sapiens) (UniProt Q07343); assay: qHTS Assay for Inhibitors of PDE-IV (AID 607; active = well fitted activation curve with a large enough effect in the main read-out, with a control signal flat, not every such curve was filed as active; note: % of control where 0% means no effect); conditions: HEK293 ACTOne CNG channel cells, membrane potential fluorescence; series mostly up to 22.9 µM
# 3',5'-cyclic-AMP phosphodiesterase 4B (Homo sapiens), sequence (Q07343 whole entry, looked up): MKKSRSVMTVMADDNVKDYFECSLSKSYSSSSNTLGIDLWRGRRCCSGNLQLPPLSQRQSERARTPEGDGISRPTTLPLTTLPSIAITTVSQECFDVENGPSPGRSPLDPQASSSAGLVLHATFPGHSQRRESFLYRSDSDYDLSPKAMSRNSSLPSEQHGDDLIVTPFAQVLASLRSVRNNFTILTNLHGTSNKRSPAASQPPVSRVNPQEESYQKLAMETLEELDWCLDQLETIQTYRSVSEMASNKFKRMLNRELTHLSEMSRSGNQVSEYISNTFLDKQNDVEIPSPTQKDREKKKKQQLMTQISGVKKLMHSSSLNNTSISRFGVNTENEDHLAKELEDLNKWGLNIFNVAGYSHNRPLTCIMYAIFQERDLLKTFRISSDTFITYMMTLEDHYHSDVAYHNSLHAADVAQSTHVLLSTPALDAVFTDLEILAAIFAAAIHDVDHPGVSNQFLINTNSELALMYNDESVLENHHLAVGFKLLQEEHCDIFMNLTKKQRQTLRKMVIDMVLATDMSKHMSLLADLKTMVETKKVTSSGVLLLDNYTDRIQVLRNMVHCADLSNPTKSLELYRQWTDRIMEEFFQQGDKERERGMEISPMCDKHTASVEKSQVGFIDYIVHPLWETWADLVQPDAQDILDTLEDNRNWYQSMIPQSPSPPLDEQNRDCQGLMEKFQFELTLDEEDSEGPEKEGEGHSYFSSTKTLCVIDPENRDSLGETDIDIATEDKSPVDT
# In short: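 The readout is membrane depolarisation from a cAMP-sensing CNG channel, detected with a potential dye at ex 535/em 590. Cells were HEK293-derived (endogenous PDE-IV) at 1000 cells/well, titrated up to 22.9 uM final.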
# [9] = target: Cytochrome P450 3A4 (Homo sapiens) (UniProt P08684); assay: qHTS Assay for Activators of Cytochrome P450 3A4 (AID 885; active = well fitted curve in the direction sought with a large enough effect; an effect the other way counts as inactive or inconclusive; note: nearly all actives have a fitted effect of over 65% in size); conditions: recombinant CYP3A4, Luciferin-PPXE luminescence, 60 min; series mostly up to 57.1 µM
# Cytochrome P450 3A4 (Homo sapiens), sequence (P08684 whole entry, looked up): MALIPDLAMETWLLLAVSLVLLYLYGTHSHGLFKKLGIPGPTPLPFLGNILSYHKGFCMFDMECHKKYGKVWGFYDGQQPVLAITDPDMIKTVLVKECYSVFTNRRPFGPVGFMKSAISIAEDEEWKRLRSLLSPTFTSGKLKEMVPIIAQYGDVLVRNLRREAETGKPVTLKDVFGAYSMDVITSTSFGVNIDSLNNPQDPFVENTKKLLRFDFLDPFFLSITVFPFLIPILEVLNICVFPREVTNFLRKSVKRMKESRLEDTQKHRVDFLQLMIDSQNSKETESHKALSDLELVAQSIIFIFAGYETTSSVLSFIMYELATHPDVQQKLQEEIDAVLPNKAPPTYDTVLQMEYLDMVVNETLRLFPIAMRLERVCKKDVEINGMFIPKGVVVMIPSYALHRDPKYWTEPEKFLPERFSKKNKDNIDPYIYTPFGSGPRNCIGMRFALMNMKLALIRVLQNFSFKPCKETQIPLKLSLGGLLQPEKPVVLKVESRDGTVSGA
# In short: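 Steps: enzyme/substrate mix dispensed; compound added, 10 min RT; NADPH regeneration solution added, 60 min RT; luciferin detection buffer stops reaction; 20 min later luminescence measured.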
# [10] = qHTS Assay for Lipid Storage Modulators (AID 1519; calls by dose curve); conditions: Drosophila S3 cells, BODIPY lipid droplet/cell ratio, laser cytometry, cells loaded with oleic acid; for activity change, negative = inhibition: at 57.5 µM (top of the series)
# In short: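 Cells seeded at 5,000 per well were treated with compounds over a concentration series and loaded with oleic acid (400 uM, as added). Lipid droplet fluorescence (488 nm excitation, 500-530 nm channel) was read by laser-scanning cytometry and normalized to 20 uM Triacsin C.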
# [11] = Primary qHTS for small molecule stabilizers of the endoplasmic reticulum resident proteome: Secreted ER Calcium Modulated Protein (SERCaMP) assay (AID 1508630; active = well fitted curve in the direction sought with a large enough effect; an effect the other way counts as inactive or inconclusive; note: % is set by controls: 0 for no effect and ±100 for the full control effect); conditions: SH-SY5Y GLuc-SERCaMP (Gaussia luciferase released on ER calcium loss) secretion, thapsigargin, luminescence; series mostly up to 38.4 µM
# In short: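 GLuc-SERCaMP-expressing SH-SY5Y cells, pretreated 16 h with compound, are challenged with thapsigargin to empty ER calcium stores; after 4 h, coelenterazine is added directly to the medium and luminescence is imaged.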
# [12] = target: Cytochrome P450 2D6 (Homo sapiens) (UniProt P10635); assay: qHTS Assay for Inhibitors and Substrates of Cytochrome P450 2D6 (AID 891; active = well fitted curve in the direction sought with a large enough effect; an effect the other way counts as inactive or inconclusive; note: potency is the fitted concentration of half-maximal effect; nearly all actives have a fitted effect of over 60% in size); conditions: recombinant CYP2D6, luciferin-ME EGE luminescence; series mostly up to 57.1 µM
# Cytochrome P450 2D6 (Homo sapiens), sequence (P10635 whole entry, looked up): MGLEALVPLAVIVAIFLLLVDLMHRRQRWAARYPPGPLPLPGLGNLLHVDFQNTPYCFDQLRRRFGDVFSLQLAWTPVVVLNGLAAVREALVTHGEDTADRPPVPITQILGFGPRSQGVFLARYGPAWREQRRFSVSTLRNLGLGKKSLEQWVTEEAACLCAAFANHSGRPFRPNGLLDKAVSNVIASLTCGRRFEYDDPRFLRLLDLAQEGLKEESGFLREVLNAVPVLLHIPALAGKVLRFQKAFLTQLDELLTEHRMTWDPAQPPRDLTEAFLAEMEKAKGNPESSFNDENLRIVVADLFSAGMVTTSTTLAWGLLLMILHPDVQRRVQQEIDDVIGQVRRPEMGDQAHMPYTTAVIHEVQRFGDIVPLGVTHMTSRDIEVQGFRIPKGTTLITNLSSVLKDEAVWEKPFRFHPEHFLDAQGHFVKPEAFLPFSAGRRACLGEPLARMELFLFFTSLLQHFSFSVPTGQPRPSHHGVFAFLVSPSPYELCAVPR
# In short: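 Human CYP2D6 (5 nM) with 30 uM Luciferin-ME EGE (at Km) in 100 mM KPO4, compound preincubated 10 min, then NADPH regeneration system for 60 min at room temperature. Luciferin read by luminescence; normalized to 1.43 uM quinidine.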
# [13] = qHTS Assay for Identification of Small Molecule Agonists for Hypoxia Response Element Signaling Pathway (AID 914; active = well fitted activation curve with a large enough effect in the signal ratio, with a control signal flat, not every such curve was filed as active; the % refers to the signal ratio; note: % of control where 0% means no effect); conditions: ME-180 HRE-bla reporter, beta-lactamase ratio, CoCl2, 17 h; activation: stronger effect = higher value
# In short: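 ME-180 cells carrying an HRE-driven beta-lactamase reporter were treated with compounds in a titration series plus an EC50 level of CoCl2 for 17 h at 37 degrees Celsius; CCF4 readout as the 460nm/530nm ratio gave AC50 values.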
# [14] = measured here: cell count channel max response
# [15] = measured here: lipid channel max response
Compound,Potency [1],"activity change, negative = inhibition [2]",Potency [3],"activity change, negative = inhibition [4]","activity, negative = inhibition [5]",Potency [6],outcome [7],Potency [8],Potency [9],"activity change, negative = inhibition [10]","max response [10, 14] [%]","max response [10, 15] [%]",Potency [11],Potency [12],activation [13]
CC(=O)N1CCC2(CCCN(c3ccccc3)C2)CC1,> 11.4 µM (inactive),-11.7% (inactive),inactive,9.86% (inactive),-0.0216% (inactive),> 46 µM (inactive),inactive,inactive,inactive,1.01% (inactive),9.92,12.8,inactive,–,–
COC(=O)N1CCC[C@@]2(CCN(C(=O)Nc3cccc(F)c3)C2)C1,> 11.4 µM (inactive),-17.4% (inactive),15.8 µM (active),-2.35% (inactive),1.62% (inactive),> 46 µM (inactive),inactive,inactive,inactive,5.97% (inactive),20.5,28.7,inactive,–,–
COc1ccc(NC(=O)N2CCCC3(CCN(C(=O)c4cnccn4)CC3)C2)cc1,> 11.4 µM (inactive),-0.971% (inactive),inactive,1.32% (inactive),-7.92% (inactive),> 46 µM (inactive),inactive,inactive,inactive,4.77% (inactive),1.78,8.5,inactive,–,–
CC(=O)N1CCC[C@@]2(CCN(c3ccncc3)C2)C1,> 11.4 µM (inactive),2.82% (inactive),inactive,3.22% (inactive),-0.448% (inactive),> 46 µM (inactive),inactive,inactive,inactive,2.25% (inactive),8.59,14.8,inactive,–,–
O=C(Nc1cccc(F)c1)N1CC[C@@]2(CCCN(C(=O)c3ccco3)C2)C1,> 11.4 µM (inactive),1.78% (inactive),25.1 µM (active),-0.255% (inactive),8.88% (inactive),> 46 µM (inactive),inactive,inactive,inactive,0.339% (inactive),-5.34,-1.46,inactive,–,–
O=C(c1cnccn1)N1CCC[C@@]2(CCN(Cc3nccs3)C2)C1,> 11.4 µM (inactive),-10.4% (inactive),inactive,8.21% (inactive),-0.706% (inactive),> 46 µM (inactive),inactive,inactive,inactive,4.59% (inactive),14.2,20.9,inactive,–,–
Cc1noc(C)c1C(=O)N1CCC2(CCCN(c3ccccc3)C2)CC1,> 11.4 µM (inactive),-12.1% (inactive),inactive,-9.55% (inactive),-1.28% (inactive),> 46 µM (inactive),inactive,inactive,inactive,-0.946% (inactive),8.91,9.27,inactive,–,–
COc1ccc(NC(=O)N2CC[C@@]3(CCCN(C(=O)c4csnn4)C3)C2)cc1,> 11.4 µM (inactive),-1.53% (inactive),inactive,17.4% (inactive),7.84% (inactive),> 46 µM (inactive),inactive,inactive,inactive,5.36% (inactive),14.7,23.5,inactive,–,–
COC(=O)N1CCC2(CCCN(Cc3ccccc3OC)C2)CC1,> 11.4 µM (inactive),-7.44% (inactive),inactive,-73.7% (active),-10.7% (inactive),> 46 µM (inactive),inactive,inactive,inactive,-2.47% (inactive),15.3,15.9,inactive,3.16 µM (active),–
COCC(=O)N1CCC[C@@]2(CCN(Cc3ccc(C#N)cc3)C2)C1,> 11.4 µM (inactive),-13.6% (inactive),inactive,4.93% (inactive),5.14% (inactive),> 46 µM (inactive),inactive,inactive,inactive,5.07% (inactive),7.03,15.9,inactive,–,–
CN1CCCC2(CCN(C(=O)c3cnccn3)CC2)C1,> 11.4 µM (inactive),-9.74% (inactive),inactive,-25% (inactive),3.76% (inactive),> 46 µM (inactive),inactive,inactive,inactive,-0.798% (inactive),2.95,3.48,inactive,–,–
CC(C)NC(=O)N1CC2(CCN(C(=O)c3ccncc3)CC2)C1,> 11.4 µM (inactive),13% (inactive),inactive,10.6% (inactive),7.63% (inactive),> 46 µM (inactive),inactive,inactive,inactive,-0.244% (inactive),11.6,15.6,inactive,–,–
O=C(c1csnn1)N1CCC[C@@]2(CCN(Cc3nccs3)C2)C1,> 11.4 µM (inactive),2.1% (inactive),inactive,2.26% (inactive),-2.25% (inactive),> 46 µM (inactive),inactive,inactive,inactive,6.67% (inactive),15.7,25.3,inactive,5.01 µM (active),-0.307% (inactive)
